Mdm2 MdmX PPI: inhibitors of human Mdm2/MdmX interaction; 3% of 330,000 active; SaOS-2 split-luciferase Mdm2/MdmX complementation, luminescence; inhibition, % at 8 µM; O15151+Q00987;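 active means inhibition of at least 50% at 8 µM in the primary screen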
Target sequence (O15151 whole entry, looked up): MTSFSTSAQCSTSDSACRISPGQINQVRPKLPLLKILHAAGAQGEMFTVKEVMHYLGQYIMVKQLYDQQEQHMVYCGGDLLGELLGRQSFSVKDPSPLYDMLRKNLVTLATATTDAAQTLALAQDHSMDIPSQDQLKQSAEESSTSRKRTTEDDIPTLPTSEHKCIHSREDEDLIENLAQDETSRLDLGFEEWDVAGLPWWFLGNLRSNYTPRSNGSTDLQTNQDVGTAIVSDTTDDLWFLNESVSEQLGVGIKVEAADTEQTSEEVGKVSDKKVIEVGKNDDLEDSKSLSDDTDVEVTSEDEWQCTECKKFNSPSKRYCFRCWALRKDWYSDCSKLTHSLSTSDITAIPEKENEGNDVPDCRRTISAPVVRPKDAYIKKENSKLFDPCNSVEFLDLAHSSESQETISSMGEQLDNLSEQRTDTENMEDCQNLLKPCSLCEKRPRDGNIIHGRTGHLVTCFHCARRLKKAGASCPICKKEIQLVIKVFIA
Target sequence (Q00987 whole entry, looked up): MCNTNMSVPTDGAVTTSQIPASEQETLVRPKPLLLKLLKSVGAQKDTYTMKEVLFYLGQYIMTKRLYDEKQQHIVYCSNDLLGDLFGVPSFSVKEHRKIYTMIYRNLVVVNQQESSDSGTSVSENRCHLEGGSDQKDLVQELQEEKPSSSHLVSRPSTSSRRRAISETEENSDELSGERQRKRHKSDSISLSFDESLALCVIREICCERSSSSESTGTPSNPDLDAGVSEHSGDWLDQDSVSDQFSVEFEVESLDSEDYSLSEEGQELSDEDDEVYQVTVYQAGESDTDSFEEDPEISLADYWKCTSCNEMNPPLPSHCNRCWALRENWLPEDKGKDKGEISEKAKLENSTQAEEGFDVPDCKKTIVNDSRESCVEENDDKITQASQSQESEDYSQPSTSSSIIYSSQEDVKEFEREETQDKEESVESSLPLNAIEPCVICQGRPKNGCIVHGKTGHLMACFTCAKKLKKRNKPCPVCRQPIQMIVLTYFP
Jurkat NFkB inh: inhibitors of the PMA/ionomycin-induced NF-kB reporter in Jurkat cells; PMA/ionomycin-induced NF-kB luciferase reporter, luminescence; inhibition, % at 4 µM; 0.53% of 330,000 active; AID 435003; in the data active means inhibition above about 50%
NTR1 agonist: agonists of human neurotensin receptor NTR1; P30989; NTR1-U2OS beta-arrestin-GFP spot imaging, agonist mode; activation, % at 20 µM; 0.17% of 330,000 active; AID 493036;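 active means activation at or above 40% of the spot to cytoplasm intensity ratio, with at least 20 cells analyzed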
Beta cell apopt: beta cell apoptosis inhibition; INS-1E cytokine-induced death, ATP luminescence, 48 h; percent of positive-control rescue, neutral wells zero; AID 435005; 0.8% of 300,000 active; protection from apoptosis, % (no concentration beside the values);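 active means Every replicate reaches about 75%, or at least half do and their mean reaches it too, limit read from the data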;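 further: higher means more ATP so stronger rescue from cytokine killing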
Bfl-1 A1 inh: inhibitors of the anti-apoptotic protein A1, read as caspase activation | MEF A1-2A-BIM cells, Caspase-Glo 3/7 luminescence, 3 h; percent of clofoctol response, vehicle zero | caspase activation, % (test concentration not listed) | 0.066% of 330,000 active | AID 2462;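 active means over half of replicate activation scores above 10%, or exactly half above 10 with the replicate mean above 10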
697 NFkB inh: inhibitors of the PMA/ionomycin-induced NF-kB reporter in 697 B cells | 697 B-cell NF-kB luciferase reporter, 16 h | inhibition, % at 4 µM | 0.33% of 330,000 active; in the data active means inhibition above about 35%
Mdm2 MdmX conf: confirmation of human Mdm2/MdmX interaction inhibitors. shares compounds with Mdm2 MdmX PPI. inhibition, % at 8 µM. Mdm2-MdmX binding, luminescent assay. 55% of 10,000 active; in the data active means inhibition above about 40%
FLuc counter: full-length luciferase inhibition in Mdm2/MdmX counter-screen. shares compounds with Mdm2 MdmX PPI. SaOS-2 full-length luciferase counterscreen, luminescence. inhibition, % at 8 µM. 77% of 6,200 active;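 active means mean inhibition at 8 µM reaching about 37%, which flags the compound as non-specific, limit read from the data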;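 further: p53-null SaOS-2 cells with luciferase driven by a doxycycline-inducible promoter; compound on cells about two nights before reading with doxycycline added after day one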
Large screens that a line does not name were inactive (follow-up assays come after a bar, where shown). An excerpt weighted towards active compounds, which were near 3.8% of everything screened.

CC(=O)Nc1ccc(Cc2ccc3[nH]c(=O)cc(C)c3c2)cc1	Mdm2 MdmX PPI 68 | Mdm2 MdmX conf 41 | FLuc counter 69
Cn1c(=O)c2c(ncn2CC(=O)Nc2cc(S(=O)(=O)N3CCCCC3)ccc2O)n(C)c1=O	none
O=C(N/N=C1/CCCc2ccccc21)c1cc([N+](=O)[O-])cc([N+](=O)[O-])c1	Mdm2 MdmX PPI 67 | Mdm2 MdmX conf inactive | FLuc counter 94
CC(C)c1ccc(/C=C2\SC(=O)N(CC(=O)NC3C=CS(=O)(=O)C3)C2=O)cc1 (centres undefined)	Mdm2 MdmX PPI 76.6 | Mdm2 MdmX conf 40.4 | FLuc counter 40.4
CCn1c(=O)c2cc(C(=O)NCCC(C)C)sc2c2ccccc21	none
COc1ccc(C(=O)Nc2cc(C)nn2-c2nc3ccccc3[nH]2)c(OC)c1	Mdm2 MdmX PPI 51 | Mdm2 MdmX conf inactive
C/C(=N/NC(=O)CCC(=O)Nc1ccc(Br)cc1)c1ccc(Br)cc1	Mdm2 MdmX PPI 51 | Mdm2 MdmX conf inactive
COc1ccc2ccccc2c1-c1sc(Nc2ccccc2)n[n+]1-c1ccc(F)cc1	Mdm2 MdmX PPI 75.8 | Mdm2 MdmX conf inactive
CC1=CC(C)(C)N(S(=O)(=O)c2ccc(C)cc2)c2ccccc21	Mdm2 MdmX PPI 64 (no result: Beta cell apopt) | Mdm2 MdmX conf 64 | FLuc counter 88
CC(=O)O[C@@H]1C[C@H]2C(C)(C)C(=O)C=C[C@]2(C)[C@H]2CC[C@@]3(C)[C@H](c4ccoc4)OC(=O)[C@H]4O[C@]43[C@@]21C	Mdm2 MdmX PPI 98.1 | Mdm2 MdmX conf 71.2 | FLuc counter inactive
O=C(Nc1ccc(C(=O)NCCCN2CCN(c3ccccc3)CC2)cc1)C1=CSCCO1	none (no result: Beta cell apopt)
CCN(C(=O)COC(=O)c1cccnc1SC)c1c(N)n(Cc2ccccc2)c(=O)[nH]c1=O	none
Cc1c(C(=O)Nc2nc(-c3ccccn3)cs2)oc2ccccc12	Mdm2 MdmX PPI 67, Beta cell apopt 84 | Mdm2 MdmX conf 64 | FLuc counter 47
CN1CC(c2ccccc2)C2(SC(=S)N(Cc3ccco3)C2=O)C12C(=O)Nc1ccccc12 (centres undefined)	Mdm2 MdmX PPI 76 | Mdm2 MdmX conf 54 | FLuc counter 51
COc1cccc(-c2sc3ccc(OC)cc3c2C#CCCO)c1	none
O=C(CCn1c(=S)oc2ccccc21)Nc1cc([N+](=O)[O-])ccc1F	none
CSc1ccccc1C(=O)Nc1ncc(C)s1	none
O=C(CN(c1cccc([N+](=O)[O-])c1)S(=O)(=O)c1ccccc1)NCc1cccnc1	none
O=S(=O)(c1ccccc1)c1cnc(-c2cccnc2)nc1-c1ccccc1	none
CC(C)(C)OC(=O)NCCCCCNC(=O)c1[nH]cnc1C(=O)Nc1ccccc1	none
CCCCN(CC)CCNC(=O)c1cc2c(=O)n(C)c3ccccc3c2s1	none
COc1ccc(NC(=O)CNC(=O)c2sc3ccccc3c2Cl)c(OC)c1	Mdm2 MdmX PPI 77 | Mdm2 MdmX conf inactive
N#Cc1ncc(-c2ccc3c(c2)OCCOCCOCCOCCOCCO3)nc1C#N	Mdm2 MdmX PPI 71 | Mdm2 MdmX conf 61 | FLuc counter inactive
Cc1ccsc1/C=C/c1ccc2cccc(O)c2n1	none
COc1ccc(-c2oc(NC(=O)CCl)c(C#N)c2-c2ccc(OC)cc2)cc1	Mdm2 MdmX PPI 98 | Mdm2 MdmX conf 65 | FLuc counter 55
CC(C)CN(C(=O)COc1ccc([N+](=O)[O-])cc1)c1c(N)n(CC(C)C)c(=O)[nH]c1=O	none
Cc1ccc(-c2cc3cccc[n+]3cc2-c2ccc(C)cc2)cc1	Mdm2 MdmX PPI 52, Beta cell apopt 110 | Mdm2 MdmX conf 43 | FLuc counter 48
CCOc1ccc(CCNC(=O)CCNS(=O)(=O)c2ccc(Br)cc2)cc1OCC	none
COc1ccc(CC(=O)Nc2ccc(-c3noc(-c4cc(OC)c(OC)c(OC)c4)n3)cc2)cc1	Mdm2 MdmX PPI 50 (no result: Beta cell apopt) | Mdm2 MdmX conf 52 | FLuc counter 79
COc1ccc(NC(=O)CN(C)C(=O)C2=COCCO2)cc1	none
CC(C)(C)c1ccc(C(=O)NCC(=O)N/N=C/c2cccnc2)cc1	none
CCN(C[C@H]1N[C@@](CC)(C(=O)OC)[C@H]2C(=O)N(Cc3ccccc3)C(=O)[C@@H]12)S(=O)(=O)c1ccc(C(C)(C)C)cc1	Mdm2 MdmX PPI 69 | Mdm2 MdmX conf 62 | FLuc counter 52
CCN(c1cccc(C)c1)S(=O)(=O)c1ccc2c(c1)N(C(C)=O)CCS2	none (no result: Beta cell apopt, Bfl-1 A1 inh)
O=[N+]([O-])c1ccc2nc(-c3ccccc3)cc(-c3ccccc3)c2c1	none
CCOC(=O)c1ccc(NC(=O)CSc2nnc(CC)o2)cc1	none
Cc1ccc(-c2cc(C(=O)NCc3cccnc3)no2)cc1	none
CCOc1ccc(-n2nnnc2-c2nc3ccccc3s2)cc1	Mdm2 MdmX PPI 74.4 | Mdm2 MdmX conf 48.7 | FLuc counter 88.5
Cc1ccc(S(=O)(=O)N(C)c2ccc(OC(=O)c3cccs3)cc2)cc1C	none
COc1ccc(CC(=O)Nc2ccc(-c3nc4cc(C)ccc4o3)c(O)c2)cc1OC	Mdm2 MdmX PPI 92 | Mdm2 MdmX conf 47 | FLuc counter 115
N/C(=N\OC(=O)c1ccc(Cl)cc1Cl)c1cccnc1	none
CCCCN(CC)CCNC(=O)c1cc2c(=O)[nH]c3ccc(C)cc3c2s1	Mdm2 MdmX PPI 83 (no result: Beta cell apopt) | Mdm2 MdmX conf 47 | FLuc counter 68
C(=N\Nc1nc2ccccc2[nH]1)/c1cccs1	none
O=C(Nc1cc([N+](=O)[O-])ccc1Cl)c1ccc2c(c1)OCO2	Mdm2 MdmX PPI 74.4 | Mdm2 MdmX conf inactive
COc1ccc(CC(=O)Nc2ccc(-c3noc(-c4ccc(Cl)cc4)n3)cc2)cc1	Mdm2 MdmX PPI 91 | Mdm2 MdmX conf inactive
COc1ccc(C(=O)NNC(=O)CCc2ccccc2OC)cc1	none
CCN(CC)Cc1cc2[nH]c3c4ccc(Cl)cc4ncc3c2cc1OC	Mdm2 MdmX PPI 54 (no result: Beta cell apopt, Bfl-1 A1 inh) | Mdm2 MdmX conf inactive
Fc1ccc(-[n+]2nc(Nc3ccccc3)sc2-c2c(Cl)cccc2Cl)cc1	Mdm2 MdmX PPI 67.5 | Mdm2 MdmX conf inactive | FLuc counter 47.6
COc1ccc(NC(=O)CN(C)CC(=O)Nc2sc3c(c2C#N)CCC3)cc1	none (no result: Beta cell apopt, Bfl-1 A1 inh)
Cc1ccn2cc(CCNC(=O)CC(C)(C)C)nc2c1	none
